UHRF1 MBD2 ctr: blocks human UHRF1 binding to methylated DNA; 0.75% of 370,000 active; UHRF1 binding to methylated oligo, TR-FRET; inhibition, % at 4.4 µM; in the data active = inhibition above about 21%;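 also: UHRF1 SRA domain binding a hemimethylated CpG hairpin DNA probe; 0% = median of test compound wells and 100% = reference inhibitor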
Target sequence (Q96T88 whole entry, looked up, the tested form may be a part): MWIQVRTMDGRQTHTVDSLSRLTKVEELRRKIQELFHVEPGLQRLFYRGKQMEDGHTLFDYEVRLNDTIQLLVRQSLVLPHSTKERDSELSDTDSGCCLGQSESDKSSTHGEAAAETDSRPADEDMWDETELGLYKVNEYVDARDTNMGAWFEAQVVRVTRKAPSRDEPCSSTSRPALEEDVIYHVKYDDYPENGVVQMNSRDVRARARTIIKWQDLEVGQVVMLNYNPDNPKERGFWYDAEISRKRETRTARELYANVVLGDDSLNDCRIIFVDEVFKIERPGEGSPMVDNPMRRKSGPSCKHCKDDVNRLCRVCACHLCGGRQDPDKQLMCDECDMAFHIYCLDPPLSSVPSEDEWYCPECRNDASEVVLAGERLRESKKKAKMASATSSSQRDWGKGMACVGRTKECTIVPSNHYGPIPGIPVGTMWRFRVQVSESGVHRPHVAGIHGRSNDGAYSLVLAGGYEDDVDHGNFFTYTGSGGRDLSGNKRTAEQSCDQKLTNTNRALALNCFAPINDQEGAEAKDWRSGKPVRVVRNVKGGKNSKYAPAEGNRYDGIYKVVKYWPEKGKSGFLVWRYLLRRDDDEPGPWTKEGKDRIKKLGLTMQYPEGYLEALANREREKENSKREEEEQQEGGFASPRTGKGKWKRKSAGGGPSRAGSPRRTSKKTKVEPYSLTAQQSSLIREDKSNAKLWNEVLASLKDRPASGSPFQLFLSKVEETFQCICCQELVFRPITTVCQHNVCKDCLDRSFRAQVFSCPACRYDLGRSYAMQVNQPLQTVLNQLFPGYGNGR
LEDGF integ inh: blocks HIV-1 LEDGF/p75-dependent DNA integration; 0.64% of 370,000 active; TR-FRET IN-LEDGF/p75 DNA integration, Eu/Cy5; inhibition, % at 3.7 µM;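 active = inhibition above the screen-wide mean plus 3 SD, cut at about 13% in these data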;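 also: signal is the Cy5 over europium emission ratio at 671 and 618 nm; 0% = plate median of compound wells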
Neddylation inh: cullin neddylation inhibition; P61081+Q13564; TR-FRET cullin neddylation, biochemical; calls only at 25 µM; 0.58% of 360,000 active; AID 651699; in the data active = inhibition above about 36%
Rin1-Abl PPI inh: blocks binding of human Rin1 to Abl. P00519+Q13671. TR-FRET Rin1/Abl binding, biochemical. inhibition, % at 7.35 µM. 0.4% of 360,000 active. AID 588664; in the data active = inhibition above about 5%, passing the limit was not always enough
MBD2 inh: blocks human MBD2 binding to methylated DNA; TR-FRET, MBD2 binding to methylated oligonucleotide; inhibition, % at 4.4 µM; 0.31% of 370,000 active; AID 686964; in the data active = inhibition above about 13%
proKLK7 act: activators of human kallikrein-7 zymogen; P49862; purified proKLK7, EDANS-DABCYL substrate fluorescence; 100% is mature enzyme control, 0% vehicle; activation, % at 7 µM; 0.9% of 370,000 active; AID 652039;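 active = activation above the mean of all tested compounds plus 3 SD, computed per campaign excluding outliers beyond control limits, cut at about 13% in these data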
Neddyl inh conf: cullin neddylation inhibition, confirmation | 13% of 1,800 active | TR-FRET cullin neddylation biochemical assay | shares compounds with Neddylation inh | calls only at 25 µM; in the data active = inhibition above about 40%;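 also: neddylation substrate is the cullin 1 ring ligase complex with SKP2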
* marks the source's active call; other numbers are inactive results; ! = a repeat was not active. Shown are actives, neighbours in structure and some others; about 3.1% of the full set was active somewhere.

For O=C(CNC(=O)c1ccc2ccccc2c1)OCC(=O)N1CCN(S(=O)(=O)c2ccc3ccccc3c2)CC1 the results were UHRF1 MBD2 ctr -2.2, LEDGF integ inh 5.2, Neddylation inh inactive, Rin1-Abl PPI inh -1.9, MBD2 inh -3.2 and proKLK7 act 0.3.
Screening CCOc1ccc(S(=O)(=O)N2CCCC(C(=O)NCC3CCCO3)C2)cc1Cl (stereo not drawn) returned UHRF1 MBD2 ctr 83.1*, LEDGF integ inh -1.0, Neddylation inh inactive, Rin1-Abl PPI inh 2.5, MBD2 inh -5.0 and proKLK7 act 0.1.
For Cc1cc(C(=O)N/N=C/c2sccc2C)no1 the results were UHRF1 MBD2 ctr 22.7*, LEDGF integ inh -0.1, Neddylation inh inactive, Rin1-Abl PPI inh -0.3, MBD2 inh 2.2 and proKLK7 act -0.4.
`Cc1ccc(CN2CCC[C@]3(N[C@H](c4ccc(C)cc4)[C@@H]4C(=O)N(Cc5ccccc5)C(=O)[C@@H]43)C2=O)cc1` gave UHRF1 MBD2 ctr 22.1*, LEDGF integ inh 5.7, Neddylation inh inactive, Rin1-Abl PPI inh -3.4, MBD2 inh -0.4 and proKLK7 act 0.5.
`CCCNC(=O)c1oc2ccc3c(c2c1C)C=CC(C)(C)O3` gave UHRF1 MBD2 ctr 4.5, LEDGF integ inh -2.3, Neddylation inh active, Rin1-Abl PPI inh 1.7, MBD2 inh 10.0, proKLK7 act 0.5 and Neddyl inh conf inactive.
Screening O=C(NCc1ccc(Cl)cc1)C1C2C=CC3(CN(Cc4ccccc4)C(=O)C13)O2 (stereo not drawn) returned UHRF1 MBD2 ctr 3.7, LEDGF integ inh 3.9, MBD2 inh -0.8 and proKLK7 act 0.4.
NNC(=O)c1cc(Cl)ccc1Cl was read as UHRF1 MBD2 ctr -3.9, LEDGF integ inh 1.2, Neddylation inh inactive, Rin1-Abl PPI inh 3.6, MBD2 inh -2.8 and proKLK7 act -0.1.
CCc1ccc(NC(=O)c2cccc(NC3=NC4CS(=O)(=O)CC4S3)c2)cc1 (stereo not drawn) was read as UHRF1 MBD2 ctr 26.6*, LEDGF integ inh 0.1, Neddylation inh inactive, Rin1-Abl PPI inh -2.2, MBD2 inh -0.8 and proKLK7 act -0.6.
For COc1ccc(C2(O)CC3CCC(C2)N3c2nc(C)cc(C)c2C#N)cc1 (stereo not drawn) the results were UHRF1 MBD2 ctr 2.2, LEDGF integ inh 0.3, Neddylation inh active, Rin1-Abl PPI inh -0.1, MBD2 inh 2.9, proKLK7 act -4.2 and Neddyl inh conf inactive.
O=C(Nc1cccc(F)c1)c1cccnc1NCCc1ccccc1 was read as UHRF1 MBD2 ctr -3.0, LEDGF integ inh -0.5, Neddylation inh active, Rin1-Abl PPI inh -1.6, MBD2 inh -2.2, proKLK7 act -0.5 and Neddyl inh conf inactive.
Screening Cc1ccc(-c2nnc(-c3cccnc3)o2)cc1 returned UHRF1 MBD2 ctr -0.7, LEDGF integ inh -3.2, Neddylation inh inactive, Rin1-Abl PPI inh 2.7, MBD2 inh 1.1 and proKLK7 act -0.1.
Screening Cc1ccc(Nc2cc(C)nc3c(C)cccc23)cc1 returned UHRF1 MBD2 ctr 2.9, LEDGF integ inh 0.6, Neddylation inh inactive, Rin1-Abl PPI inh -1.6, MBD2 inh 0.8 and proKLK7 act 0.0.
Cc1ccc(NC(=O)COC(=O)c2ccco2)cc1S(=O)(=O)N1CCCCC1 was read as UHRF1 MBD2 ctr 0.9, LEDGF integ inh 0.1, Neddylation inh inactive, Rin1-Abl PPI inh -0.4, MBD2 inh -1.8 and proKLK7 act 0.8.
CCc1c(C(=O)N/N=C/c2ccc(OCc3ccc(F)cc3)c(OC)c2)nnn1-c1nonc1N was read as UHRF1 MBD2 ctr 0.4, LEDGF integ inh -1.4, Neddylation inh active, Rin1-Abl PPI inh -0.3, MBD2 inh -3.0, proKLK7 act 0.3 and Neddyl inh conf inactive.
For O=C(c1cc(C2CC2)nn1-c1ccccc1)N1CCN(Cc2c(F)cccc2Cl)CC1 the results were UHRF1 MBD2 ctr -2.2, LEDGF integ inh 1.5, Neddylation inh inactive, Rin1-Abl PPI inh 7.1, MBD2 inh -3.8 and proKLK7 act 0.2.
Screening O=C(/C=C/c1ccc2c(c1)OCO2)Nc1nc(-c2ccccc2)cs1 returned UHRF1 MBD2 ctr -4.6, LEDGF integ inh -0.8, Rin1-Abl PPI inh -0.7, MBD2 inh -0.2 and proKLK7 act -114.9.
Screening CCOc1c(C)cc(-c2ncccc2O)cc1C returned UHRF1 MBD2 ctr -0.3, LEDGF integ inh 3.5, Neddylation inh active!, Rin1-Abl PPI inh -1.5, MBD2 inh 2.6, proKLK7 act -1.9 and Neddyl inh conf inactive.
`COc1cccc(OC)c1OC(=O)c1ccccc1` gave UHRF1 MBD2 ctr 4.9, LEDGF integ inh -5.5, Neddylation inh inactive, Rin1-Abl PPI inh -0.6, MBD2 inh 2.1 and proKLK7 act -0.6.
Screening O=c1c2ccccc2nc2c3ccccc3cnn12 returned UHRF1 MBD2 ctr -45.8, LEDGF integ inh -1.0, Neddylation inh active, Rin1-Abl PPI inh -6.8, MBD2 inh -7.5, proKLK7 act 2.3 and Neddyl inh conf inactive.
COc1ccc(-c2csc(NCCc3nc4cc(Cl)c(Cl)cc4n3CCCO)n2)cc1 was read as UHRF1 MBD2 ctr 0.3, LEDGF integ inh 0.4, Neddylation inh inactive, Rin1-Abl PPI inh 1.8, MBD2 inh -0.9 and proKLK7 act -0.1.
Screening Cc1cc(-c2nn(-c3ccccc3)cc2/C=C2\SC(N)=NC2=O)ccc1OC(C)C returned UHRF1 MBD2 ctr -2.9, LEDGF integ inh 1.5, Neddylation inh active, Rin1-Abl PPI inh 0.3, MBD2 inh -4.3, proKLK7 act 0.2 and Neddyl inh conf inactive.
Screening O=S(=O)(Cc1ccccc1)Oc1ccccc1 returned UHRF1 MBD2 ctr 0.9, LEDGF integ inh 2.1, Neddylation inh inactive, Rin1-Abl PPI inh 1.2, MBD2 inh 2.7 and proKLK7 act -0.5.
Screening COc1cccc(/C=C/C(=O)N2CCN(S(=O)(=O)c3ccccc3)CC2)c1 returned UHRF1 MBD2 ctr 1.1, LEDGF integ inh -0.4, Neddylation inh active, Rin1-Abl PPI inh -3.9, MBD2 inh -1.7, proKLK7 act 1.5 and Neddyl inh conf inactive.
`COc1ccc(NS(=O)(=O)c2cccc(C(=O)NC3CCN(Cc4ccccc4)CC3)c2)cc1` gave UHRF1 MBD2 ctr 2.5, LEDGF integ inh 2.5, Neddylation inh inactive, Rin1-Abl PPI inh -1.4, MBD2 inh -3.5 and proKLK7 act 0.3.
CCOC(=O)c1nn(-c2ccc(F)cc2)c(=O)cc1OCC(=O)Nc1ccc(F)c(F)c1 was read as UHRF1 MBD2 ctr 2.5, LEDGF integ inh 5.3, Neddylation inh inactive, Rin1-Abl PPI inh 0.5, MBD2 inh 2.1 and proKLK7 act 0.4.
Screening CCc1c(C)n2nc(C)cc2[nH]c1=O returned UHRF1 MBD2 ctr 2.3, LEDGF integ inh -0.7, Neddylation inh active, Rin1-Abl PPI inh -3.9, MBD2 inh -0.9, proKLK7 act 1.2 and Neddyl inh conf active.
